Consider eight compounds from PubChem BioAssay (Tox21).

Values without a mark were called inactive. Records with an inconclusive call do not appear. Active and inactive are the calls of the source. Unless noted, the call rests on the fitted dose curve; in most records, active means well fitted curve in the direction sought with a large enough effect in the repeat runs; inconclusive means weak or mixed curves; inactive means no such curve, though single readings can be large; an effect the other way counts as inactive or inconclusive.

Experiment [1] in a line: qHTS RealTime-Glo MT Cell Viability Assay in HEK293 cells - 0 hour (AID 1224880). Further: top concentration of the series differs between compounds; nearly all actives have a fitted effect of over 45% in size. In a few lines: (§1)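 Viable HEK293 cells reduce a cell-permeant prosubstrate; the product diffuses out and is consumed by NanoLuc in the medium to give light. Compounds went in after a 5 h incubation and plates were read over the treatment course.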
Experiment [2] is described as follows: A CellTox Green Cytotoxicity Assay to monitor cytotoxicity in HEK293 cells - 32 hour (AID 1224881). Further: nearly all actives have a fitted effect of over 40% in size. In a few lines: (§2)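 Fluorescence intensity, read at 0, 8, 16, 24, 32 and 40 h of compound treatment, reflected dye binding to DNA of dead HEK293 cells; compounds (23 nL, DMSO) were added 5 h after plating cells with reagent.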
Experiment [3] is described as follows: A CellTox Green Cytotoxicity Assay to monitor cytotoxicity in HepG2 cells - 0 hour (AID 1224882). Further: nearly all actives have a fitted effect of over 35% in size. In a few lines: (§3)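 Using 1536-well format, dye-containing HepG2 suspension was seeded, allowed 5 h at 37 C/5% CO2, dosed by pintool with compounds, positive and negative controls, and imaged for fluorescence across 40 h.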
A short description of experiment [4]: A CellTox Green Cytotoxicity Assay to monitor cytotoxicity in HepG2 cells - 32 hour (AID 1224883). Further: nearly all actives have a fitted effect of over 50% in size. In a few lines: as §3
Experiment [5] can be described thus: A CellTox Green Cytotoxicity Assay to monitor cytotoxicity in HEK293 cells - 8 hour (AID 1224884). Further: nearly all actives have a fitted effect of over 35% in size. In a few lines: as §2
Experiment [6] in a line: qHTS RealTime-Glo MT Cell Viability Assay in HepG2 cells - 16 hour (AID 1224885). Further: nearly all actives have a fitted effect of over 50% in size. In a few lines: (§4)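 qHTS, HepG2, 600 cells/well, RealTime-Glo (NanoLuc + prosubstrate) added with cells; 5 h preincubation; DMSO compound addition; 37 C; luminescence at 0/8/16/24/32/40 h.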
Experiment [7] is described as follows: qHTS RealTime-Glo MT Cell Viability Assay in HEK293 cells - 24 hour (AID 1224886). Further: top concentration of the series differs between compounds; nearly all actives have a fitted effect of over 50% in size. In a few lines: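 Assay medium contained NanoLuc luciferase plus cell-permeant prosubstrate, added with HEK293 cells at 600 cells/well. After 5 h at 37 C/5% CO2 compounds were added; plates stayed at 37 C for 40 h with serial luminescence reads.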
Experiment [8] in a line: qHTS RealTime-Glo MT Cell Viability Assay in HEK293 cells - 8 hour (AID 1224887). Further: nearly all actives have a fitted effect of over 50% in size. Further: potency means the concentration at half of the fitted maximal effect. In a few lines:
as §1

Experiment [9] can be described thus: A CellTox Green Cytotoxicity Assay to monitor cytotoxicity in HEK293 cells - 16 hour (AID 1224888). Further: nearly all actives have a fitted effect of over 35% in size. In a few lines: as §2
Experiment [10] is described as follows: qHTS RealTime-Glo MT Cell Viability Assay in HepG2 cells - 0 hour (AID 1224889). Further: nearly all actives have a fitted effect of over 50% in size. In a few lines:
as §4

Experiment [11] is described as follows: A CellTox Green Cytotoxicity Assay to monitor cytotoxicity in HepG2 cells - 8 hour (AID 1224890). Further: nearly all actives have a fitted effect of over 45% in size. In a few lines:
as §3

A short description of experiment [12]: qHTS assay to identify small molecule antagonists of the estrogen receptor alpha (ER-alpha) signaling pathway using the BG1 cell line in the presence of 0.1 nM 17-beta-estradiol - cell viability counter screen (AID 1259241). Further: nearly all actives have a fitted effect of over 40% in size. In a few lines:
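Measures cytotoxicity alongside the ER-alpha antagonist readout: VM7Luc4E2 cells, charcoal-stripped serum, 0.1 nM 17beta-estradiol final, 22 hr compound incubation at 37C, CellTiter-Fluor fluorescence.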

A short description of experiment [13]: qHTS assay to identify small molecule antagonists of the androgen receptor (AR) signaling pathway using the MDA cell line in the presence of 0.5 nM R1881 - cell viability counter screen (AID 1259242). Further: nearly all actives have a fitted effect of over 45% in size. In a few lines: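 Viability of MDA-kb2 cells was multiplexed with the luciferase AR readout; after 16 hr with compounds and R1881 at 0.5 nM final, CellTiter-Fluor fluorescence was recorded.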

Experiment [14] can be described thus: qHTS assay to identify small molecule HDAC inhibitors (AID 1259364). Further: potency means the concentration at half of the fitted maximal effect.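 Further: wild-type HCT-116 cells with endogenous class I/II HDAC activity; nearly all actives have a fitted effect of over 45% in size.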 In a few lines:
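Read-out: luminescence of HDAC-Glo I/II reagent, 30 min RT, reflecting class I/II deacetylase activity in whole HCT-116 cells pre-exposed 2 h to DMSO-dissolved compounds.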

The nature of experiment [15]: qHTS assay to identify small molecule antagonists of the sonic hedgehog signaling (Shh) pathway - cell viability counter screen (AID 1259367). Further: nearly all actives have a fitted effect of over 55% in size. In a few lines: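 NIH/3T3-derived Gli1-Luc reporter cells, 2,000/well, plated 4 hr before compound addition, then stimulated with conditioned medium for 24 hr at 37C. Viability measured in the same wells by CellTiter-Fluor fluorescence, reagent added at 23 hr for 1 hr.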

Experiment [16] deals with Androgen receptor (Homo sapiens) (UniProt P10275). The experiment is described as follows: qHTS assay to identify small molecule antagonists of the androgen receptor (AR) signaling pathway using the MDA cell line in the presence of 0.5 nM R1881 (AID 1259243). Further: nearly all actives have a fitted effect of over 50% in size. In a few lines:
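Reporter cells cultured without CO2 receive test chemicals, then 0.5 nM R1881 final; after 16 hr at 37C, ONE-Glo is added and light output recorded.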

Experiment [17] has as its target Estrogen receptor (Homo sapiens) (UniProt P03372). Put plainly: qHTS assay to identify small molecule antagonists of the estrogen receptor alpha (ER-alpha) signaling pathway using the BG1 cell line in the presence of 0.1 nM 17-beta-estradiol (AID 1259244). Further: nearly all actives have a fitted effect of over 50% in size. In a few lines:
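Estradiol at 0.1 nM (final) stimulates the endogenous ER-alpha of VM7Luc4E2 cells carrying an ERE-driven luciferase; compounds are co-incubated 22 h at 37C and luciferase output quantified by luminescence.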

Experiment [18] is described as follows: qHTS assay to identify small molecule HDAC inhibitors - cell viability counter screen (AID 1259365). In a few lines: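 Following a 2hr exposure of overnight-plated wild-type HCT-116 cells to DMSO-delivered compounds, CellTiter-Glo was added and luminescence recorded after 30min at room temperature.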
Experiment [19] can be described thus: qHTS assay to identify small molecule agonists of the sonic hedgehog signaling (Shh) pathway - cell viability counter screen (AID 1259366). Further: nearly all actives have a fitted effect of over 50% in size. In a few lines: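 After a 4hr attachment at 37C, NIH/3T3 cells bearing an integrated Gli1-driven luciferase reporter were dosed with compounds. Treatment lasted 24hr, with the final hour including CellTiter-Fluor for a fluorescence viability measurement.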

The nature of experiment [20]: qHTS assay to identify small molecule phospholipidosis (PLD) inducers (AID 1259344; active means well fitted curve in the direction sought with a large enough effect; an effect the other way counts as inactive or inconclusive). In a few lines: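 HepG2 cells, 900/well, treated with compound plus LipidTOX Red for 24 h at 37 C; amiodarone positive and DMSO negative controls. Fixed with paraformaldehyde/Hoechst, then high-content imaging scored LipidTOX pit count and integrated intensity per well and per cell.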

Androgen receptor (Homo sapiens), sequence (P10275 whole entry, looked up): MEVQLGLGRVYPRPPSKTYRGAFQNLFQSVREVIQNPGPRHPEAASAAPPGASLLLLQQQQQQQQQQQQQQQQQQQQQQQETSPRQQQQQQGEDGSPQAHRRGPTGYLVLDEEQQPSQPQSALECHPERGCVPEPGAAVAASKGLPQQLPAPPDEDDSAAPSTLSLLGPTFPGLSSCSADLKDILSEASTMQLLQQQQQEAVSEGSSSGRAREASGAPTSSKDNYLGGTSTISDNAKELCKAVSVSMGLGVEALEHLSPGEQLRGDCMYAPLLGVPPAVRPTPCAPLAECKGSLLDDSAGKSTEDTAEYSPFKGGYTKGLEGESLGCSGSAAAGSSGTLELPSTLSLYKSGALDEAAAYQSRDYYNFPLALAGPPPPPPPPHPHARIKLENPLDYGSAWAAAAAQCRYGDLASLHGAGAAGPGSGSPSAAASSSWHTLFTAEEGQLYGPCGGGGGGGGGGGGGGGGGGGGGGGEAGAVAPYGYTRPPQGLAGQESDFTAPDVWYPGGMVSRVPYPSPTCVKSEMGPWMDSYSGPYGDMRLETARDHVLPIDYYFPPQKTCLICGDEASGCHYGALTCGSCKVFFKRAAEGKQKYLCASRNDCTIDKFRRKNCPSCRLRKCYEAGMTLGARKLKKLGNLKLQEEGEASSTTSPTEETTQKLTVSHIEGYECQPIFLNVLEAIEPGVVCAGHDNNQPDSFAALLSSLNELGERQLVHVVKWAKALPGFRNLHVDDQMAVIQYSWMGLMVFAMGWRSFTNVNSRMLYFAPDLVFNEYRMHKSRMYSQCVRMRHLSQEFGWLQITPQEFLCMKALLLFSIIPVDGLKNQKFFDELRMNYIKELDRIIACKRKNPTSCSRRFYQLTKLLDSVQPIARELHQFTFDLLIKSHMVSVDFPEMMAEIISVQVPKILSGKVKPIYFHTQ
Estrogen receptor (Homo sapiens), sequence (P03372 whole entry, looked up): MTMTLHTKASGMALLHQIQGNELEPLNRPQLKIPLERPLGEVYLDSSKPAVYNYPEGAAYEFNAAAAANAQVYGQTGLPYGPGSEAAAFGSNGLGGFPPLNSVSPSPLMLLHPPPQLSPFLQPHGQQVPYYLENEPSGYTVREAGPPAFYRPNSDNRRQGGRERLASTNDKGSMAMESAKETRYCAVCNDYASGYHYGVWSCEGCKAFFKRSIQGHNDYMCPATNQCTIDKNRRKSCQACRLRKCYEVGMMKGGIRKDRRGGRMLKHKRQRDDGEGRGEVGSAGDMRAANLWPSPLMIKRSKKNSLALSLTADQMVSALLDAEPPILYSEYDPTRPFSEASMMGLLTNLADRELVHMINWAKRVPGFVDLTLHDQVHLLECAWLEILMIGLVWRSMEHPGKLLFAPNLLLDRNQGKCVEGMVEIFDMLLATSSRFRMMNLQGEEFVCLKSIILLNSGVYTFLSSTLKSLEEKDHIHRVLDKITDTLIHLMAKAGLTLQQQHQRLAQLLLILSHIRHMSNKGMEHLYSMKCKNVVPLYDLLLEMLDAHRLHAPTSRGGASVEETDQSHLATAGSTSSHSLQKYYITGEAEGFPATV

With `CC/C=C/CCO`, the Potency result in [1], in [2], in experiment [3], in experiment [4], in experiment [5] and in [7] was “inactive” in each case. The Potency entry in experiment [8], in experiment [9], in experiment [10], in experiment [11], in [12] and in [13] was “inactive” each time. In addition, the Potency result in experiment [14] and in experiment [15] was “inactive” throughout. Moreover, in [6], the result was inactive.
Consider `O=C(O)c1ccc(O)c(O)c1`, for which the Potency entry in experiment [1], in [2], in experiment [3], in experiment [4], in [5] and in experiment [7] was “inactive” each time. Further, the Potency result in experiment [8], in experiment [9], in [11], in [12], in experiment [13] and in experiment [16] was “inactive” in each case. In addition, the Potency result in [17], in experiment [14] and in [19] was “inactive” throughout. In addition, the call in [6] and in [18] was inactive.
With `CC1=C(C)C(=O)C(C(CCCCCC(=O)O)c2ccccc2)=C(C)C1=O` (stereo not given), the Potency entry in experiment [1], in [2], in experiment [3], in [4], in experiment [5] and in experiment [7] was “inactive” each time. The Potency result in experiment [9], in experiment [11], in experiment [12], in experiment [13], in experiment [17] and in experiment [20] was “inactive” each time. In addition, the Potency result in experiment [14] is “inactive”. Moreover, the compound was called inactive in experiment [6] and in [18]. Moreover, the Potency in experiment [8] was 10.7 µM (active).
Regarding `NC(=O)c1ccccc1`, the Potency result in experiment [1], in experiment [2], in experiment [3], in experiment [4], in experiment [5] and in [7] was “inactive” throughout. Moreover, the Potency result in [8], in experiment [9], in experiment [11], in experiment [12], in [13] and in experiment [16] was “inactive” each time. In addition, the Potency entry in [17], in experiment [14], in [19] and in experiment [15] was “inactive” in each case. Moreover, the outcome in experiment [6] and in [18] was inactive.
For `CCc1ccc(C(=O)C(C)CN2CCCCC2)cc1` (stereo not given), the Potency result in [1], in [2], in [3], in experiment [4], in [5] and in experiment [7] was “inactive” in each case. Also, the Potency result in experiment [8], in experiment [9], in [10], in experiment [11], in experiment [12] and in [13] was “inactive” each time. The Potency entry in [20], in experiment [14], in experiment [19] and in [15] was “inactive” throughout. Also, the result in experiment [6] was inactive.
As to `CCCCCCC/C=C/C=O`, the Potency result in [1], in experiment [2], in experiment [3], in experiment [4], in experiment [5] and in [7] was “inactive” in each case. For the same compound, the Potency result in [8], in experiment [11], in experiment [12], in experiment [13], in experiment [17] and in experiment [14] was “inactive” each time. In addition, the Potency entry in experiment [19] and in [15] was “inactive” in each case. Moreover, the compound was called inactive in [6] and in experiment [18].
Consider `O=C1c2ccccc2C(=O)c2c1ccc(O)c2O`, for which the Potency result in experiment [1], in experiment [2], in experiment [3], in experiment [4], in experiment [5] and in experiment [7] was “inactive” in each case. Also, the Potency entry in experiment [8], in [9], in experiment [11], in experiment [20] and in experiment [15] was “inactive” each time. The call in experiment [6] and in [18] was inactive. Besides, in experiment [14], the Potency is 29.8 µM (active).
`Clc1cccc(C(c2ccc3nc[nH]c3c2)n2ccnc2)c1` (stereo not given): the Potency entry in experiment [1], in experiment [2], in experiment [3], in experiment [4], in experiment [5] and in experiment [9] was “inactive” each time. Besides, the Potency result in experiment [10], in experiment [11], in experiment [12], in [13], in experiment [16] and in experiment [17] was “inactive” in each case. Also, the Potency result in experiment [20] and in experiment [14] was “inactive” in each case. Further, the result in experiment [6] and in [18] was inactive. In addition, in [8], the Potency was 3.38 µM (active).
